PG9 Ab binder – binders of HIV-1 gp120 antibody PG9, primary screen, biochemical, TR-FRET; 360,000 tested, 0.43% active; TR-FRET gp120-PG9 antibody binding; inhibition, % at 6.7 µM; HIV-1 gp120 / PG9 antibody interaction; AID 624416, 2012; in the data active = inhibition above about 8.5%
Granule exo inh – LAMP-1 surface exposure blockers, TALL-104 cells – cell-based, flow cytometry, MLPCN library, primary screen; TALL-104 LAMP-1 surface exposure; cells stimulated with thapsigargin and PMA; inhibition, % at 10 µM; 360,000 tested, 0.66% active; AID 651702, 2012;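 active = inhibition above about 55%, limit read from the data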
ABCB6 inh MLPCN – ABCB6 transporter inhibitors, primary screen, K562-ABCB6 cells, flow cytometry, MLPCN library | K562-ABCB6 porphyrin accumulation, 1 h; stronger effect = lower value | fluorescence ratio to DMSO, % at 10 µM | 360,000 tested, 0.19% active | AID 602162, 2011;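 active = fluorescence ratio to DMSO below 75%, the collection mean minus 3 SD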;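 note: signal is porphyrin accumulated inside mitochondria; 100% equals median channel fluorescence of DMSO control wells; lower ratio means ABCB6 inhibition with less porphyrin fluorescence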
Rev-erbA mod – modulators of Rev-erb alpha DNA binding, primary screen, biochemical, FITC-DNA, fluorescence polarization, uHTS | Nuclear receptor subfamily 1 group D member 1 (Homo sapiens), P20393 | Rev-erbα–FITC-DNA binding, 90 min | 370,000 tested, 0.79% active | AID 1259318, 2017 | activity, % at 10 µM;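 active = activity above about 14%, limit read from the data; passing the limit was not always enough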;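 note: 0% = DMSO wells with 35 nM protein and 100% = DMSO wells with 750 nM protein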
VLA-4 inh – inhibition in human VLA-4 binding assay, primary screen, VLA-4 allosteric modulator project, MLPCN library, flow cytometry, VLA-4 expressing cells; 330,000 tested, 0.2% active; inhibition, % (about 7 µM as worked out from the volumes in the protocol); ligand binding flow cytometry; AID 2557, 2010; in the data active = inhibition above about 50%
NR1D1 mod conf – modulators of Rev-erb alpha DNA binding, confirmation, biochemical, FITC-DNA, fluorescence polarization, single point; shares compounds with Rev-erbA mod; 90 min; activation, % at 25 µM; 3,000 tested, 61% active; AID 1259319, 2017;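 active = activation at or above a set limit, or at least 3 SD above the negative control mean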;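 note: 0% = 35 nM protein with DMSO and 100% = 750 nM protein high control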
RORg DNA counter – modulation of RORgamma DNA binding, dose response, counter-screen for Rev-erb alpha modulator project, biochemical, fluorescence polarization, FITC-DNA; AID 1259320, 2017; 910 tested, 8% active; purified RORgamma protein-FITC-DNA binding; shares compounds with Rev-erbA mod; IC50, µM;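 active = Compounds whose fitted half-maximal concentration for disrupting protein-DNA binding is below 10 micromolar; the record names Rev-erb in its text, so the target is in doubt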
* = called active by the depositor; i = inactive; nt = no result shown. Most compounds without a hit are left out; they make up all but 2% or so of the library.

SMILES	PG9 Ab binder	Granule exo inh	ABCB6 inh MLPCN	Rev-erbA mod	VLA-4 inh	NR1D1 mod conf	others
CCOC(=O)c1sc2ccc(S(=O)(=O)N3CC(C)CC(C)C3)cc2c1N (configuration not stated)	-1	-1	87	28*	9	18*
CC(=O)c1cccc(NC(=O)c2csc(-n3nc(C)cc3C(F)(F)F)n2)c1	-1	-1	91	78*	-4	70*	RORg DNA counter=>40
Cc1cccc2c1CCC1CN(Cc3ccccc3)S(=O)(=O)N21 (configuration not stated)	nt	nt	nt	-6	nt	nt
Cc1c(Cl)cccc1NC(=O)Cn1cc(C(F)(F)F)cc(Cl)c1=O	0	-3	95	44*	1	43*	RORg DNA counter=i
CCCC[C@@H]1C=C(C(=O)O)[C@H](c2ccc(Cl)c(Cl)c2)N1S(=O)(=O)c1ccc(C)cc1	2	3	99	4	19	nt
COC(=O)C[C@@H]1CC[C@@H]2[C@@H](COc3ccc(NC(C)=O)cc3C(=O)N2C)O1	nt	nt	nt	2	nt	nt
COc1ccc2cc(Br)ccc2c1CC(=O)NCC1CCCO1 (configuration not stated)	8	-2	105	-2	-5	nt
OCC1(CCc2ccccc2)CCCN(C/C=C/c2ccccc2)C1 (configuration not stated)	-1	-6	98	1	-10	nt
CCCC[C@H]1C2CC(OC(=O)Nc3cccc(C(F)(F)F)c3)C(C2)[C@H]2CCCCN21 (some centres not stated)	nt	nt	nt	9	nt	nt
Cc1cc(O)ccc1NC(=O)c1ccccc1	0	-3	101	-5	10	nt
Cc1ccc(-c2nnc(N3CCN(C(=O)CN4C(=O)c5ccccc5C4=O)CC3)c3ccccc23)cc1	0	0	91	25*	8	7
COc1cc(C(=O)Nc2ccccc2-c2nnn(CC(N)=O)n2)cc(OC)c1OC	1	-4	92	3	12	nt
COc1ccc2nc(NC(=O)C(NS(=O)(=O)c3cccc4nsnc34)C(C)C)sc2c1 (configuration not stated)	0	-8	90	31*	0	18*
CCN1C(=O)/C(=C/c2ccc(N3CCCC3)cc2)NC1=S	-9	-2	167	56*	-218	49*	RORg DNA counter=>40
Nc1ccc2c3c(cccc13)C(=O)N(c1ccccc1)C2=O	-5	-4	108	92*	nt	80*	RORg DNA counter=>40
COc1ccc(CNC(=O)COC(=O)c2cc(-c3ccc(Cl)s3)nc3ccccc23)cc1	6	-1	115	121*	14	61*
CC(C)(C)N1Cc2nnn(Cc3ccccc3)c2-c2cc(N3CCCCC3)ccc2S1(=O)=O	nt	nt	nt	2	nt	nt
Nc1ccc(-c2c3ccc(=O)cc-3oc3cc(O)ccc23)cc1C(=O)O	-6	-11	104	187*	-8	240*	RORg DNA counter=>40
COC(=O)/C(C#N)=C/c1c(N2CCN(c3ccc(OC)cc3)CC2)nc2c(C)cccn2c1=O	-1	6	88	33*	-12	1
COc1ccc(Cn2c3ccc(OC)cc3c3nc4ccccc4nc32)cc1	-1	-1	127	25*	6	23*
COc1ccc2[nH]cc(/C=C/c3cc[n+](C)cc3)c2c1	-23	-1	315	69*	-251	58*	RORg DNA counter=>40
COc1ccccc1NC(=S)N1CCC(c2nc3cc(C)c(C)cc3[nH]2)CC1	-2	-3	104	5	11	nt
O=C(Nc1ccc(F)cc1)OCc1cn(Cc2ccc(C(F)(F)F)cc2)nn1	nt	nt	nt	5	nt	nt
